{
  "source": "PubChem BioAssay",
  "data": [
    {"target": "Neurogenic locus notch homolog protein 3 (Homo sapiens) (UniProt Q9UM47)", "sequence (Q9UM47 whole entry, looked up)": "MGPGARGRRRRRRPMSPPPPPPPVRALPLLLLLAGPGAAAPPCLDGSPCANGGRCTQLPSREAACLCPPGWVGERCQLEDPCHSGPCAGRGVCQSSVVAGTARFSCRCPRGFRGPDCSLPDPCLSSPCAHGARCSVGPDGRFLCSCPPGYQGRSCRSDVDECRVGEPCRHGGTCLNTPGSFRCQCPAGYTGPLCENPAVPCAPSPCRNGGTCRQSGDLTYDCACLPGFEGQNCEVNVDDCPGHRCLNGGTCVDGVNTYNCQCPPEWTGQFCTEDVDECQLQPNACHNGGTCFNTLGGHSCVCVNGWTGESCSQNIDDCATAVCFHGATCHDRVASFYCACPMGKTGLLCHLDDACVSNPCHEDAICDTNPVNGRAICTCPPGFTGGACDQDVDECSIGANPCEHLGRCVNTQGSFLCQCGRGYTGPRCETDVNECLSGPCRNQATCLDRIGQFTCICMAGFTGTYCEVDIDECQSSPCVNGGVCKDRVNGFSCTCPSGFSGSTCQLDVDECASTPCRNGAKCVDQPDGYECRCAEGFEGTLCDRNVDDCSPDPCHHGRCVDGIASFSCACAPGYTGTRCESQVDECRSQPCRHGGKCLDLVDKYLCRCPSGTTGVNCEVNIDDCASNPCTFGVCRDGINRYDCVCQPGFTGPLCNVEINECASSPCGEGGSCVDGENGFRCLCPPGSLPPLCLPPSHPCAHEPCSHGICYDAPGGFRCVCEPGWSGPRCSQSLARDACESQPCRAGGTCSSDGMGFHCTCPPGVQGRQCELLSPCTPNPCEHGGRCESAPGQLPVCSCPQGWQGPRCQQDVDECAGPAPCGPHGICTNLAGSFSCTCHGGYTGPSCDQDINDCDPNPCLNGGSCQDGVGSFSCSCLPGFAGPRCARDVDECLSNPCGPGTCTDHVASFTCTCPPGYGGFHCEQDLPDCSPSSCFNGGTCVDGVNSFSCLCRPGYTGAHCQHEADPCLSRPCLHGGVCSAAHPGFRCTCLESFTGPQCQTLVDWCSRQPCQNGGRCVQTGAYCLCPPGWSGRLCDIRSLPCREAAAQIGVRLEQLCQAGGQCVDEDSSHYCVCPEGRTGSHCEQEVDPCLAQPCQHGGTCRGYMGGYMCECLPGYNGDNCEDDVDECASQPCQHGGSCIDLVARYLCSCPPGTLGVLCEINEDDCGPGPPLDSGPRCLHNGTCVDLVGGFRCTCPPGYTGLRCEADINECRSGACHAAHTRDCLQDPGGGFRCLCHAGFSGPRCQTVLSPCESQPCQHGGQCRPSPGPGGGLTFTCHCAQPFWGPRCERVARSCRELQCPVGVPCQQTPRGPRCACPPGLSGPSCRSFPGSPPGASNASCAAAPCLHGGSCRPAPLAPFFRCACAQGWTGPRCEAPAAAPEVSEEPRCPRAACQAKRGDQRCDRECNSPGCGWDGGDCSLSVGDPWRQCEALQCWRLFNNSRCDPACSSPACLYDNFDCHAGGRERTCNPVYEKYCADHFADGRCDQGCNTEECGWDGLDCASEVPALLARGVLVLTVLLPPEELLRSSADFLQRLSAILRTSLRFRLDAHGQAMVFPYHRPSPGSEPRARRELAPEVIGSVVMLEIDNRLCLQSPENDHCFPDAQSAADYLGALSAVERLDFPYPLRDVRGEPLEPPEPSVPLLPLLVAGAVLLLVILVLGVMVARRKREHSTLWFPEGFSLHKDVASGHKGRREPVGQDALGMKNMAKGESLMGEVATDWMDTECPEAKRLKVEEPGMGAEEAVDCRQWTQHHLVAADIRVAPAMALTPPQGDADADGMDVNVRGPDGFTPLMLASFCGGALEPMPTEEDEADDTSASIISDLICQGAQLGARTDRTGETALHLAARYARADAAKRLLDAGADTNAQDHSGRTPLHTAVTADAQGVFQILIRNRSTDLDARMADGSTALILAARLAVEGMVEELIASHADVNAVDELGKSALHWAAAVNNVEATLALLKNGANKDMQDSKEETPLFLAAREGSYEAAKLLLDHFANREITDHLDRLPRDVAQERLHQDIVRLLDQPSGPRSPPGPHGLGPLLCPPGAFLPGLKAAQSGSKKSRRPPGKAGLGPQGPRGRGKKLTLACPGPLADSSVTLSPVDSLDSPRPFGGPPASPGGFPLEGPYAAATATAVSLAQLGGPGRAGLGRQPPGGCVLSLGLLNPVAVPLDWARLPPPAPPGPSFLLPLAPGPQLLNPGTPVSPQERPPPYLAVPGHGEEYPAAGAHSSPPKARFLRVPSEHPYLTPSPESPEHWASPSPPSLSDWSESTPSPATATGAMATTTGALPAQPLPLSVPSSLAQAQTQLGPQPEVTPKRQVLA", "test": "NOTCH3 binders on small-molecule microarray, primary screen, biochemical, 635/667 nm fluorescence (AID 1096)", "settings": "NOTCH3 binding, 635 nm fluorescence, higher = more signal", "values": [
      {"smiles": "CO[C@@H]1COC(=O)CC=C[C@@H](C)[C@H](OC)COC(=O)CC=C[C@H]1C", "composite z-score": -0.801},
      {"smiles": "O=C1O[C@H](c2ccccc2)[C@H](c2ccccc2)N2[C@H]1[C@@H](C(=O)Nc1nc3ccccc3s1)[C@]1(C(=O)Nc3ccc(C#CC4(O)CCCCCC4)cc31)[C@H]2c1ccc(O)cc1", "composite z-score": 1.09},
      {"smiles": "O=C1O[C@@H](c2ccccc2)[C@@H](c2ccccc2)N2[C@@H](c3ccccc3OCCO)[C@]3(C(=O)Nc4ccc(C#CC5=CCCCC5)cc43)[C@@H](C(=O)O)[C@H]12", "composite z-score": 1.05},
      {"smiles": "O=C1O[C@@H](c2ccccc2)[C@@H](c2ccccc2)N2[C@@H](c3ccc(O)cc3)[C@]3(C(=O)Nc4ccccc43)[C@@H](C(=O)N3CCN(c4ncccn4)CC3)[C@H]12", "composite z-score": 0.079},
      {"smiles": "C[N+](C)(C)CCCCNC(=O)[C@@H]1C[C@@H]2C(=O)N3CCC[C@H]3C(=O)N2[C@@H]1c1cccc(OCCO)c1", "composite z-score": 0.751},
      {"smiles": "C=CC[C@@]1(C(=O)N2CCOCC2)N=C(c2ccc(OCCCO)cc2)O[C@@H]1c1ccccc1", "composite z-score": -1.35},
      {"smiles": "CCC#CCN(Cc1ccccc1Br)[C@H](/C=C/c1ccccc1)[C@@H](O)Cc1ccccc1", "composite z-score": -1.11},
      {"smiles": "O=C(NCc1ccccc1)c1ccc(Br)cc1[N+](=O)[O-]", "composite z-score": 0.338},
      {"smiles": "CC(C)N1CC=CC23O[C@@H]4/C=C\\CCCOC(=O)C4[C@H]2C(=O)N(CCCCCO)[C@@H]3C1=O", "note": "(stereo partly specified)", "composite z-score": -1.89},
      {"smiles": "O=C1OCC=C[C@H]2OC34C=CCN(Cc5ccccc5)C(=O)[C@H]3N(CCO)C(=O)[C@@H]4[C@@H]12", "note": "(stereo partly specified)", "composite z-score": -0.159},
      {"smiles": "O=C1O[C@H](c2ccccc2)[C@H](c2ccccc2)N2[C@H]1[C@@H](C(=O)NC[C@H](O)c1ccccc1)[C@]1(C(=O)Nc3ccc(C#CC4=CCCCC4)cc31)[C@H]2c1ccc(OCCO)cc1", "composite z-score": 1.11},
      {"smiles": "COc1ccc(-c2ccccc2[C@@H]2N[C@H](C(=O)O)CC[C@H]2C)cc1", "composite z-score": 0.412},
      {"smiles": "CCOC(=O)C[C@H]1[C@H](OC(=O)c2cc3ccccc3oc2=O)[C@@H](NC(=O)C2CCCCC2)c2cc(OCCCO)ccc2N1C(=O)c1ccc2ccccc2n1", "composite z-score": 1.02},
      {"smiles": "NC(=O)NCC#Cc1ccc2c(c1)[C@]1(C(=O)N2)[C@H](C(=O)N2CCCCCCC2)[C@H]2C(=O)O[C@H](c3ccccc3)[C@H](c3ccccc3)N2[C@@H]1c1ccccc1OCCO", "composite z-score": 1.05},
      {"smiles": "Cc1ccc(N2C(=O)c3ccccc3[C@@H](C(=O)NCc3ccccc3)[C@@H]2c2ccc(CO)cc2)nc1", "composite z-score": -0.763},
      {"smiles": "COC(=O)C(CC#Cc1ccc2c(c1)[C@]1(C(=O)N2)[C@H](C(=O)N2CCCCCCC2)[C@H]2C(=O)O[C@H](c3ccccc3)[C@H](c3ccccc3)N2[C@@H]1c1ccc(O)cc1)C(=O)OC", "composite z-score": -0.909},
      {"smiles": "COc1ccc([Si](C)(C)[C@@H]2[C@@H](CCO)O[C@]3(C(=O)N(Cc4ccc(NC(=O)[C@H](C)O)cc4)c4ccccc43)[C@H]2C)cc1", "composite z-score": 0.62},
      {"smiles": "C=CCNC(=O)[C@@H]1[C@H]2C(=O)O[C@H](c3ccccc3)[C@H](c3ccccc3)N2[C@H](c2ccc(OCCO)cc2)[C@@]12C(=O)N(C(=O)OCCOC)c1ccc(C#CC3(O)CCCCCC3)cc12", "composite z-score": 0.955},
      {"smiles": "CC1CC/C=C\\[C@H]2OC34C=CCN(Cn5nnc6ccccc65)C(=O)[C@H]3N(C(C)CO)C(=O)[C@@H]4C2C(=O)O1", "note": "(stereo partly specified)", "composite z-score": -0.118},
      {"smiles": "COc1ccc([Si](C)(C)[C@H]2[C@H](CC(=O)N(CCO)Cc3ccccc3)O[C@@]3(C(=O)N(C)c4ccccc43)[C@@H]2C)cc1", "composite z-score": 1.11},
      {"smiles": "CO[C@H]1COC(=O)[C@H](CCSC)NC(=O)CC=C[C@@H](C)COC(=O)[C@@H](OCc2ccccc2)C=C[C@@H]1C", "composite z-score": 0.13},
      {"smiles": "C=CCOC(=O)[C@@H]1[C@H]2C(=O)O[C@H](c3ccccc3)[C@H](c3ccccc3)N2[C@H](c2ccc(OCCOC(=O)[C@H]3C[C@H]4C(=O)N[C@@H](CCCCNC(C)=O)C(=O)N4[C@H]3c3ccc(O)cc3)cc2)[C@@]12C(=O)Nc1ccc(I)cc12", "composite z-score": 1.07},
      {"smiles": "O=[N+]([O-])c1ccc(C[n+]2ccc3ccc(O)cc3c2)o1", "composite z-score": 0.791},
      {"smiles": "COCCOC(=O)N1C(=O)[C@@]2(c3cc(C#CC4=CCCCC4)ccc31)[C@H](C(=O)NC[C@H](O)c1ccccc1)[C@H]1C(=O)O[C@H](c3ccccc3)[C@H](c3ccccc3)N1[C@@H]2c1ccccc1OCCO", "composite z-score": 1.07},
      {"smiles": "CCOC(=O)C1=CC[C@@H](c2ccc(-c3ccc(OCc4ccccc4)cc3)c(OC)c2)N(S(=O)(=O)c2ccc(C)cc2)[C@H]1c1ccccc1", "composite z-score": 1.09},
      {"smiles": "COC(=O)[C@@]1(Cc2ccc(OC)cc2)[C@H]2c3cc(C(=O)N(C)C)n(Cc4ccc(C)c(F)c4F)c3C[C@H]2CN1C(=O)c1ccccc1", "composite z-score": 0.797},
      {"smiles": "CCCC=C(CCC)[C@@H](NS(=O)(=O)c1ccc(-c2ccccc2)cc1)c1ccc(C(=O)OC)cc1", "composite z-score": -0.616},
      {"smiles": "CCOC(=O)[C@H]1C/C=C/C[C@H](C(=O)OCC)C(=O)O[C@H]2[C@@H](OC)O[C@H](CO)[C@@H](OC(=O)Nc3ccc(Br)cc3)[C@@H]2OC1=O", "composite z-score": 0.869},
      {"smiles": "C=C[C@H](OC)[C@@H](OC(=O)Nc1ccc(SC)cc1)c1ccc(O)c(F)c1", "composite z-score": 0.134},
      {"smiles": "COCCOC(=O)N1C(=O)[C@@]2(c3cc(C#CCNC(N)=O)ccc31)[C@H](c1ccc(OCCO)cc1)N1[C@H](c3ccccc3)[C@H](c3ccccc3)OC(=O)[C@H]1[C@@H]2C(=O)N1CCCCCCC1", "composite z-score": 0.555},
      {"smiles": "CN(C)c1ccc(C(O)C2C=CC3C(=O)NC(=O)C3N2Nc2ccc(Cl)cc2Cl)cc1", "note": "(stereo unspecified)", "composite z-score": 0.809},
      {"smiles": "COCCOC(=O)N1C(=O)[C@@]2(c3cc(C#CCC(C(=O)OC)C(=O)OC)ccc31)[C@H](C(=O)N1CCN(c3ncccn3)CC1)[C@H]1C(=O)O[C@H](c3ccccc3)[C@H](c3ccccc3)N1[C@@H]2c1ccc(O)cc1", "composite z-score": 1.17},
      {"smiles": "COCCOC(=O)N1C(=O)[C@@]2(c3ccccc31)[C@H](C(=O)N1CCc3cc(OC)c(OC)cc3C1)[C@H]1C(=O)O[C@H](c3ccccc3)[C@H](c3ccccc3)N1[C@@H]2c1ccccc1OCCO", "composite z-score": 1.07},
      {"smiles": "CC(C)=C1C(=O)C(c2ccccc2)=C2CN3C(=O)N(CCc4ccccc4)C(=O)[C@]3(Cc3ccccc3)[C@H]21", "composite z-score": -0.546},
      {"smiles": "CO[C@H]1COC(=O)CC=C[C@H](C)COC(=O)[C@@H](OCc2ccccc2)C=C[C@@H]1C", "composite z-score": -0.532},
      {"smiles": "[N-]=[N+]=NCc1ccccc1C[C@@]1(C(=O)N2CCOCC2)N=C(c2ccc(OCCCO)cc2)O[C@@H]1c1ccccc1N=[N+]=[N-]", "composite z-score": 1.08}
    ]}
  ]
}
